The source of these data is PubChem BioAssay AID894 (National Center for Advancing Translational Sciences (NCATS), 2007).

The structures appear in SMILES notation. Out of some 150,000 compounds screened, about 6,500 (4.3%) were called active. Roughly 12% stayed inconclusive and do not appear here. This is one part of a sample in which actives are shown more often than they occur. A number with no mark means an inactive call. The call rests on the fitted dose curve; in most records, active means well fitted inhibition curve with a large enough effect (not every such curve was filed as active); inconclusive means small, poorly fitted or top-dose-only effect, or another doubt; inactive means no such curve, though single readings can be large or run the other way.
On the % scale 0 is the no-effect control and ±100 the full control effect; potency means the concentration at half of the fitted maximal effect.

15-hydroxyprostaglandin dehydrogenase [NAD(+)] (Homo sapiens), sequence (P15428 whole entry, looked up): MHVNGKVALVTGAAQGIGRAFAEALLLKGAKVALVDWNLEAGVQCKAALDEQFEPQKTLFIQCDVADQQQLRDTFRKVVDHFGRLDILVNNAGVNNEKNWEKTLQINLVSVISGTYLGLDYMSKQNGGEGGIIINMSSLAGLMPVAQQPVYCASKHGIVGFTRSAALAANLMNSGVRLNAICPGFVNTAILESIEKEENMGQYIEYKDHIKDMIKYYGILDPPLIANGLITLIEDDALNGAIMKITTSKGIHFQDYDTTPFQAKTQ

The assay deals with 15-hydroxyprostaglandin dehydrogenase [NAD(+)] (Homo sapiens) (UniProt P15428). Nature of the assay: qHTS Assay for Inhibitors of HPGD (15-Hydroxyprostaglandin Dehydrogenase). Conditions: purified HPGD, NADH fluorescence kinetic, PGE2 substrate; activity change, negative = inhibition: active compounds read low. In outline:
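20 nM HPGD preincubated 15 min at room temperature with compound in 50 mM Tris-HCl pH 8, 0.01% Tween 20. Started with 1 mM NAD+ and 30 uM prostaglandin E2; NADH fluorescence (360/450 nm) read 5 times over 30-s intervals, last minus first.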
For orientation: Quantitative high-throughput screening tests each substance at several concentrations.
Consider `Cc1cc(C(C)(C)C)cc(C)c1N`, for which the activity change, negative = inhibition was 2.4%.

`CCOc1ccc(C(=O)NC(C(=O)NCc2ccccn2)C(C)C)cc1` (stereo not given): the activity change, negative = inhibition is -8.11%.

For `CCN(C(=O)COC(=O)c1c(NC(C)=O)sc(C)c1C)C1CCS(=O)(=O)C1` (stereo not given), the activity change, negative = inhibition is -23.1%. The same measure, in the same setting: as for `CCOC(=O)c1cnc(SCC(=O)Nc2cccc(OC)c2)nc1N`, the figure is -14.8%; as for `C=C(C(C)=O)C(O)c1ccc([N+](=O)[O-])cc1` (stereo not given), -15.8%.

For `Cc1cc(=O)[nH]c(SCc2cccc(F)c2)n1`, the activity change, negative = inhibition is -22.9%. With `O=C(CSc1nnc(Nc2ccccc2)s1)Nc1cccnc1Cl`, the activity change, negative = inhibition was -3.17%.

As for `COc1ccc(-n2c(=S)[nH]c3sc4c(c3c2=O)CCc2ccccc2-4)cc1`, the Potency was 12.6 µM (active). With `CCOC(=O)c1c(NC(=O)CSc2nnc(CN3CCOCC3)n2C)sc2c1CCCC2`, the activity change, negative = inhibition was -2.63%.

Take `CCOc1ccc(NC(=O)c2ccc(CSc3nnnn3C)cc2)cc1`: the activity change, negative = inhibition was -4.67%. Turning to `O=C(Nc1ccccc1)c1nnsc1S(=O)(=O)c1ccc(Cl)cc1`, the Potency was 11.2 µM (active). In the case of `Cc1ccc(C)c(NC(=S)NNC(=O)c2csc(C)c2)c1`, the activity change, negative = inhibition is -5.84%. Same read-out and setting: the figure for `CCCCS(=O)(=O)N1C2=NC(C(=O)OC)=C(C(=O)OC)[C@@H]3N(Cc4ccccc4)c4ccccc4[C@]23C[C@H]1C(=O)OC` is -6.02%; for `CN1CCC(=NNC(=O)c2ccc(N(Cc3ccc(Cl)cc3)S(C)(=O)=O)cc2)CC1` it is -8.83%.

On to `CNC(=O)/C(C#N)=C/c1c(F)cccc1Cl`, for which the activity change, negative = inhibition is -9.42%. For the molecule `CCCCC1S/C(=N/N=C/c2cccs2)NC1=O` (stereo not given), the activity change, negative = inhibition is -7.59%. Same read-out and setting: the figure for `Cc1onc(-c2ccccc2)c1C(=O)N1CCOCC1` is 0.967%. The same measure, in the same setting: as for `Cc1ccc(-n2c(SCC(=O)Nc3ncc(Cl)cc3Cl)nc3ccccc32)cc1`, the figure is -16.1%. With `CCOc1ccc(-n2c(N)c(C(=O)NCC3CCCO3)sc2=S)cc1` (stereo not given), the Potency was 8.91 µM (active).

Regarding `C/C(=N\NS(=O)(=O)c1ccc(Cl)cc1)c1ccc(NC(=O)c2ccco2)cc1`, the activity change, negative = inhibition is -18.3%. Still for that read-out and setting: as for `COc1ccc(/C=C/C(=O)c2ccc(NS(=O)(=O)c3ccc(C)cc3)cc2)cc1O`, the figure is -19.9%; as for `CCn1ncc(Br)c1C(=O)Nc1cc(C)ccc1F`, 0.199%. With `Cc1sc2nc(SCC(N)=O)n(C)c(=O)c2c1C`, the activity change, negative = inhibition was -0.652%. The same measure, in the same setting: as for `O=C(Nc1ccc2c(c1)CCC2)c1cccc(S(=O)(=O)Nc2ccccc2Cl)c1`, the figure is -11.7%. Take `Cc1ccc(C(=O)CSc2nc3ccccc3c(=O)n2N)o1`: the Potency is 25.1 µM (active). Consider `COc1ccc(C(CCN(Cc2ccc(OC)c(OC)c2)C(=O)CCl)c2ccccc2)cc1` (stereo not given), for which the Potency was 10 µM (active).

With `COc1ccc(-c2cn(-c3ccc(OC)cc3)c(=S)[nH]2)cc1`, the Potency was 25.1 µM (active). Take `O=C(COC(=O)Cc1ccc(F)cc1)Nc1cc(S(=O)(=O)N2CCOCC2)ccc1N1CCCC1`: the activity change, negative = inhibition was -3.83%.

Regarding `O=C(NCc1ccccn1)c1cc(-c2ccccc2Cl)on1`, the Potency is 14.1 µM (active). Take `CCCCNC(=O)c1ccccc1NC(=O)c1ccccc1N(C)S(C)(=O)=O`: the Potency is 25.1 µM (active). On to `Oc1ccccc1/C=N/n1c(-c2cccs2)n[nH]c1=S`, for which the Potency is 2.51 µM (active). In the case of `COc1ccc(OC)c(-c2c(=O)n(OCc3ccccc3Br)c3ccccc3[n+]2[O-])c1`, the activity change, negative = inhibition is -7.2%. As to `CCN1C(=O)/C(=C2/Sc3ccccc3N2CCCS(=O)(=O)O)SC1=S`, the Potency was 20 µM (active).

For the molecule `CSc1nc2sc3c(c2c(=O)[nH]1)CCc1ccccc1-3`, the activity change, negative = inhibition is -7.61%. On the same count and under the same terms, the figure for `CC(NC(=O)c1ccc(Cl)cc1)C(=O)N1CCCCC1` (stereo not given) is -4.27%. On the same count and under the same terms, the figure for `O=C(NCc1cccs1)C(=O)NCC1OCCCN1S(=O)(=O)c1ccc(F)cc1` (stereo not given) is -5.48%. Turning to `CCCc1noc2c1/C(=N\O)CCC2`, the activity change, negative = inhibition was -17.1%.

With `CCOC(=O)c1c(NC(=O)c2ccc(N3CCOCC3)c([N+](=O)[O-])c2)sc(C)c1C`, the activity change, negative = inhibition was -7.82%. As for `CCC1C=C(c2ccccc2)C=CN=C1N(CC)CC` (stereo not given), the activity change, negative = inhibition is -4.96%. Regarding `Cc1nc2ccccc2cc1C(=O)N/N=C/c1ccc([N+](=O)[O-])cc1`, the activity change, negative = inhibition was -5.88%.

For the molecule `Nc1nnc(SCC(=O)Nc2ccc3nc(SCC(=O)Nc4ccccc4)sc3c2)s1`, the Potency is 4.47 µM (active). With `COc1ccc(C2NC(=S)NC3=C2CCc2ccccc23)cc1OC` (stereo not given), the activity change, negative = inhibition is -17.9%. Consider `NC(=O)C1CCN(C(=O)c2ccc(-c3ccccc3)cc2)CC1`, for which the activity change, negative = inhibition was -4.39%. Consider `Cc1nnc(-c2ccc(Oc3ccc(C)c(C)c3)c([N+](=O)[O-])c2)o1`, for which the Potency was 10 µM (active). On to `CC(NC(=O)CCC(=O)N1CCN(S(=O)(=O)c2ccc(Cl)cc2)CC1)c1ccccc1` (stereo not given), for which the activity change, negative = inhibition is -5.29%. For `CCOC(=O)CSc1nc2c(sc(=S)n2CCc2ccccc2)c(=O)n1Cc1ccco1`, the Potency is 20 µM (active).

As for `CCCC(C)C(=O)OCC(=O)Nc1c(Br)cc(C)cc1Br` (stereo not given), the activity change, negative = inhibition was -2.73%. On the same count and under the same terms, the figure for `COc1cc(NC(=O)c2ccccc2NS(=O)(=O)c2ccc(Cl)s2)cc(OC)c1` is -5.94%; for `O=C(c1cccc(S(=O)(=O)N2CCOCC2)c1)N1CCOCC1` it is -2.21%; for `COc1ccc(N(C(=O)c2ccc(C)cc2)S(=O)(=O)c2cccs2)cc1` it is -10%. As to `CCOc1ccc(N2C(=O)/C(=C/c3ccc(C)o3)N(C)C2=S)cc1`, the activity change, negative = inhibition was -30%.

As for `Cc1noc(/C=C/N(C)C)c1S(=O)(=O)N1CCCC(C(=O)NCc2ccco2)C1` (stereo not given), the activity change, negative = inhibition was -17.1%. Consider `O=S(=O)(NCC1CCCO1)c1cnc(Cl)c(Cl)c1` (stereo not given), for which the activity change, negative = inhibition was -16.1%. With `O=C(Nc1ccccc1)c1ccc2c(c1)OCO2`, the activity change, negative = inhibition is -29.6%. Regarding `CCOC(=O)c1c(C)[nH]c(C)c1C(=O)CSc1nc(N)cc(N)n1`, the activity change, negative = inhibition was -1%. Same read-out and setting: as for `COc1ccc(C2CC(c3ccccc3)=NN2C(=O)CSc2nccc(=O)[nH]2)cc1` (stereo not given), the figure is -5.74%.

`Oc1ccc(Br)cc1C=Nc1ccc2[nH]ncc2c1`: the activity change, negative = inhibition is -20.6%.

As to `O=C(c1cc(-c2ccc(O)cc2)on1)N1CCCc2ccccc21`, the activity change, negative = inhibition is -28%.

As to `CCCOc1ccc(NC(=O)CC2C(=O)N(C)C(=S)N2Cc2ccc3c(c2)OCO3)cc1` (stereo not given), the activity change, negative = inhibition was -0.216%.

Take `Cc1cccc(C(=O)NCC(=O)OCC(=O)N2CC3(C)CC2CC(C)(C)C3)c1` (stereo not given): the activity change, negative = inhibition was -5.91%. Take `COc1ccc2c(c1)c(=O)c(C(=O)c1ccc(Cl)cc1)cn2CC(=O)Nc1ccc(F)cc1`: the activity change, negative = inhibition is -6.67%. Same read-out and setting: the figure for `O=C(Nc1ccc2c(c1)OCCO2)c1ccncc1` is -1.78%; for `CS(=O)(=O)N(Cc1ccc(Cl)cc1)c1ccc(C(=O)NCCSCc2ccco2)cc1` it is -4.85%.

In the case of `COc1ccc(Cl)cc1NC(=O)Cn1nc(-c2ccc(C)cc2)n(C)c1=S`, the activity change, negative = inhibition was -0.416%.

For the molecule `Cc1nc2ccc(S(=O)(=O)NC(C(=O)N3CCCCCC3)C(C)C)cc2s1` (stereo not given), the activity change, negative = inhibition was -2.12%. On the same count and under the same terms, the figure for `CN(C)/N=C/c1cc(Cl)cc([N+](=O)[O-])c1O` is -18.9%. With `Cc1ccnc(-n2sc3ccccc3c2=O)n1`, the Potency was 0.794 µM (active). On to `CCOc1cc(C(=S)N2CCOCC2)ccc1O`, for which the Potency was 12.6 µM (active). For `O=C(NCc1ccco1)c1ccc(CS(=O)(=O)Cc2ccc(F)cc2)o1`, the activity change, negative = inhibition is 2.28%. Same read-out and setting: as for `Cc1nc2ccccc2n1CC(=O)N/N=C/c1cccs1`, the figure is -4.95%. As to `Cc1ccc(-c2csc(-c3c[nH]c4ccccc34)n2)cc1`, the activity change, negative = inhibition is -7.14%. In the case of `N#Cc1ccccc1Sc1ccccc1C(=O)OCC(=O)NC1CCCCC1`, the activity change, negative = inhibition is -19.1%.

`CNC(=O)n1ccc(C(=O)N2CCCCC2)n1`: the activity change, negative = inhibition was -21.9%.

For `C/C(=N\NC(=O)Cc1ccc(F)cc1)c1ccc(F)cc1`, the activity change, negative = inhibition is -3.27%.

On to `Cc1ccc(CN2C(=O)N/C(=C/c3cc(C)n(-c4ccccn4)c3C)C2=O)cc1`, for which the activity change, negative = inhibition was -12.6%. Same read-out and setting: as for `CC(C)CNC(=O)c1cc(-c2ccc(Br)cc2)on1`, the figure is -23.1%; as for `CCOC(=O)c1cccnc1NC(=O)c1ccncc1`, -2.52%.

Take `CCOc1c(Br)cc(/C=C2\C(=O)N(CCC#N)N=C2C)cc1OC`: the Potency is 5.01 µM (active). Regarding `Cc1cc(Br)ccc1SCC(=O)OCC(=O)NCc1ccc2c(c1)OCO2`, the Potency was 25.1 µM (active). As for `Cc1cc(C)n(CC(O)CN(c2ccccc2)S(=O)(=O)c2ccc3ccccc3c2)n1` (stereo not given), the activity change, negative = inhibition is -6.52%.

Turning to `CCOC(=O)CSc1nnc(-c2ccncc2)o1`, the activity change, negative = inhibition was -12.2%.

With `Cn1cccc1/C=N/NC(=O)c1ccc(OC(F)(F)C(F)F)cc1`, the activity change, negative = inhibition was -5.18%. On the same count and under the same terms, as for `CC(C)c1ccc(/C=C/C(=O)NNC(=O)c2cccnc2)cc1`, the figure is -6.71%. With `O=C(NC1CC1)c1ccc2c(c1)NC(=O)c1ccccc1S2`, the Potency was 20 µM (active). `COc1c(C(=O)N2CCCC2)ccc2ccccc12`: the Potency is 12.6 µM (active). With `COc1ccc(C(=O)CSc2nnc(NC(=O)C3CC(=O)N(c4cccc(OC)c4)C3)s2)cc1` (stereo not given), the activity change, negative = inhibition was -4.45%. In the case of `CCOC(=O)/C(=N\Nc1cc(Cl)ccc1Cl)N1CCN(C)CC1`, the activity change, negative = inhibition is -8.38%. On the same count and under the same terms, the figure for `CCCCNS(=O)(=O)c1ccc2nc(SCC(=O)Nc3cc(C)cc(C)c3)[nH]c2c1` is -21.1%; for `CN(CC(=O)NCCc1ccccc1)S(=O)(=O)c1cnc[nH]1` it is -0.3%.

In the case of `COc1ccc(-n2c(C)cc(C(=O)CN3C(=O)NC4(CCc5ccccc54)C3=O)c2C)cc1` (stereo not given), the activity change, negative = inhibition is -8.92%.

Consider `Cc1cc(OCCCC(=O)NCCN2C(=O)S/C(=C\c3cccnc3)C2=O)ccc1Cl`, for which the activity change, negative = inhibition is -5.63%.

With `Cc1cccc(C)c1NC(=O)C(c1ccccc1)N1CC(=O)Nc2ccccc21` (stereo not given), the activity change, negative = inhibition was -5.54%. Same read-out and setting: as for `CCCc1cc(=O)[nH]c(SCC(=O)OCc2ccccc2)n1`, the figure is -12.3%. Same read-out and setting: as for `O=C(Nc1nnc(SCc2ccc(Cl)cc2Cl)s1)C1COc2ccccc2O1` (stereo not given), the figure is -24%.

On to `COc1ccc(Br)cc1C(=O)Nc1cccc(C)c1C`, for which the activity change, negative = inhibition was -28.1%.
